Results: PubChem BioAssay (NCI)
This is part of a sample that, as a whole, favours compounds with a hit. Of some 79,000 tested, about 15% had one in any assay. Cut-off read from the data, not from the text of the source: active = growth inhibition above about 70%; inactive = the rest. Where a SMILES comes first, the peptide text is derived from it. [ ]: non-standard residue; d: D form. The star is where a group is joined. ξ: configuration not given here. ξAsp(βξ-Me) = CC(C(=O)O)C(N)C(=O)O; X11 = CC(N*)C1NC(=O)C2CCCCN2C1=O; ξAbu(3ξ-NH2) = CC(N)C(N)C(=O)O; X10 = CCC(C)CCC/C=C/CC(=O)*

Legend:
[1] = NCI Yeast Anticancer Drug Screen. Data for the rad50 strain (AID 155);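 note: 0% = growth of vehicle-only cultures of the same strain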; conditions: S. cerevisiae rad50 strain growth inhibition; at 50.0 µM; stronger effect = higher value
Summary of the method: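 Vehicle-treated cultures provide the reference for the growth inhibition reported for compound-exposed, repair-deficient yeast.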

[2] = NCI Yeast Anticancer Drug Screen. Data for the mec2-1 strain (AID 157); conditions: S. cerevisiae mec2-1 strain, at 50.0 µM, stronger effect = higher value
Summary of the method: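 mec2-1 yeast strain, carrying an alteration in DNA damage repair or cell cycle control, was exposed to compounds; growth inhibition was measured relative to vehicle-treated controls.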

[3] = NCI Yeast Anticancer Drug Screen. Data for the sgs1 mgt1 strain (AID 161);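 note: 0% = growth of cultures given vehicle only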; conditions: S. cerevisiae sgs1 mgt1 strain, at 50.0 µM, stronger effect = higher value
Summary of the method: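 Growth of a repair-deficient yeast mutant was monitored after compound treatment and expressed as inhibition relative to vehicle-treated cultures.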

[4] = NCI Yeast Anticancer Drug Screen. Data for the cln2 rad14 strain (AID 165);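 note: 0% = growth equal to vehicle treated cultures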; conditions: S. cerevisiae cln2 rad14 strain, at 50.0 µM, stronger effect = higher value
Summary of the method: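 Yeast carrying cln2 and rad14 alterations (cell cycle control and DNA damage repair) were exposed to compounds. Growth inhibition was measured against vehicle-treated controls.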

[5] = NCI Yeast Anticancer Drug Screen. Data for the bub3 strain (AID 167); conditions: S. cerevisiae bub3 mutant strain, at 50.0 µM, stronger effect = higher value
Summary of the method: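 Mutant yeast screening strain plus compound; vehicle-treated cultures serve as the 0% inhibition reference.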

[6] = NCI Yeast Anticancer Drug Screen. Data for the mlh1 rad18 strain (AID 175); conditions: S. cerevisiae mlh1 rad18 strain growth inhibition; at 50.0 µM; stronger effect = higher value
Summary of the method: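 Growth inhibition of the yeast strain was measured after compound exposure and expressed relative to vehicle-treated controls. The strain carries defined defects in DNA damage repair.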

Measured: growth inhibition

C[N+](C)(C)C12CCC(CC1)C1([N+](C)(C)C)CCC2CC1
inactive: [1] 4.2% | [2] 21.4% | [3] 17.2% | [4] -10.2% | [5] 4.45% | [6] 22.1%

Cn1c(=O)c(C(c2ccccc2)c2c(O)c3ccccc3n(C)c2=O)c(O)c2ccccc21
inactive: [1] 12.1% | [2] 6.5% | [3] -19.2% | [4] -34% | [5] 2.8% | [6] 15.8%

CCOC(=O)CCc1cn2cc(Br)nc(OC)c2n1
inactive: [1] -18.6% | [2] -38% | [3] 14.6% | [4] 19.9% | [5] 3.7% | [6] -13.6%

CCc1ccc(NC(=O)Nc2cccc(Cl)c2)cc1
inactive: [1] -5.8% | [2] 14.4% | [3] -5.35% | [4] -19.6% | [5] -0.55% | [6] 4.9%

Cc1cc(=O)c2c(F)ccc(F)c2[nH]1
inactive: [1] 0% | [2] 4.5% | [3] 13.9% | [4] -36.4% | [5] -7.85% | [6] 12.7%

CCOC(=O)c1c(O)[nH]c(=O)c(CC)c1C
inactive: [1] -13.2% | [2] -29.3% | [3] -45.8% | [4] -16.4% | [5] -30.8% | [6] -4.1%

CC1(C)COC(CCl)OC1
inactive: [1] 27.1% | [2] 17.9% | [3] 11.3% | [4] -16.5% | [5] 1.95% | [6] 30.9%

CCC(C)CCC/C=C/CC(=O)NC(CC(=O)O)C(=O)NC(C(=O)NC(CC(=O)O)C(=O)NCC(=O)NC(CC(=O)O)C(=O)NCC(=O)NC(C(=O)NC(C(=O)N1CCCC1C(=O)NC(C)C1NC(=O)C2CCCCN2C1=O)C(C)C)C(C)N)C(C)C(=O)O (stereo not drawn) (X10-D[ξAsp(βξ-Me)]DGDG[ξAbu(3ξ-NH2)]VP-X11; configuration not given here)
inactive: [1] -38.3% | [2] -42.5% | [3] -56.2% | [4] -67.4% | [5] -29.5% | [6] -25.9%

O=c1[nH]c2cc(Cl)ccc2nc1/C=C(\O)c1cccc2ccccc12
inactive: [1] 40.9% | [2] 15.2% | [3] 28.6% | [4] 17% | [5] 15.1% | [6] 35%

CC(=O)CCc1cccc([N+](=O)[O-])c1
inactive: [1] -17.6% | [2] -5.1% | [3] -14.5% | [4] -6.85% | [5] -0.15% | [6] -7.25%

Cc1ccc2ccccc2c1C(=O)c1ccccc1Cc1cccc2ccccc12
inactive: [1] 17.6% | [2] 2.65% | [3] 10.6% | [4] 2.2% | [5] 4.55% | [6] -1.05%

COc1cc2c(cc1C(C)c1ccc(OCc3ccccc3)cc1)OCO2 (stereo not given)
inactive: [1] -1.3% | [2] -1.1% | [3] -8.6% | [4] -13.1% | [5] 0% | [6] 9.65%

O=C1c2ccccc2C(=O)c2c1ccc1c2N=C(c2ccc(Br)cc2)CC(c2cccc3ccccc23)N1 (stereo not given)
inactive: [1] -22.1% | [2] 11.6% | [3] 17.9% | [4] 10.2% | [5] 9.95% | [6] -11.6%

CC(=O)OC/C=C/CN(C)C
inactive: [1] 9.3% | [2] 4.6% | [3] -7.25% | [4] 7.8% | [5] -6.2% | [6] 16.5%

CCNC(=O)CCC(NS(=O)(=O)c1ccc(NC(=O)c2ccc(Cl)cc2)cc1)C(=O)O (stereo not given)
inactive: [1] 0.8% | [2] -4.95% | [3] -26% | [4] -4.6% | [5] 0.1% | [6] -1.9%

N#CCc1csc(-c2ccccc2)n1
inactive: [1] 26.6% | [2] 16.8% | [3] 6.2% | [4] 15.2% | [5] 1.55% | [6] 27%

Cc1ccccc1N=Nc1c(C)nc(N)nc1-c1ccccc1
inactive: [1] 1% | [2] 8.6% | [3] 6.2% | [4] -12.6% | [5] -14.5% | [6] 12.2%

NC(=NC1CCCCC1)c1ccc(C(=O)OCC2CCCCC2)cc1
inactive: [1] 39.2% | [2] 12.6% | [3] 45.5% | [4] 19.9% | [5] 21.8% | [6] 26.4%

COc1ccc(C(=O)c2ccc(OC)cc2)cc1
inactive: [1] -15.1% | [2] -27.1% | [3] -3.1% | [4] -17.6% | [5] 1.6% | [6] -15.1%

COc1cc(/C=C(\C)c2ccc3c(c2)OCO3)cc(OC)c1OC
inactive: [1] 15% | [2] 12.6% | [3] 35% | [4] 5.15% | [5] 12.8% | [6] -5.85%
